Reference: PubChem BioAssay AID1508600 (Functional Genomics Laboratory (NCATS/FGL), 2020)
In all, about 53,000 sequences went through this assay and about 3,700 (7%) were called active. The entries come from a sample that favours actives as a whole. A number with no mark means an inactive call.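 The calls were made as follows: active = gene knockdowns whose robust z-score for IL-1 alpha signal is at least 2 or at most -2, so actives lie on both sides; inactive = the rest.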

Assay: Components of the Cytosolic LPS Sensing Pathway: Gene Identification via Genome-wide siRNA Screen;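 also: robust z of the log signal after scaling to non-targeting control siRNA wells of the plate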
Details: RAW264.7 macrophages, IL-1a HTRF, actives lie on both sides, screened at 100 nM (by protocol), cells primed 5 h with Pam3CSK4 first
In short: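 Knockdown: 100 nM siRNA, 48h, RAW264.7. Stimulation: Pam3CSK4 5 h, then LipidA via TransIT-TKO 24 h. Output: supernatant IL-1a HTRF, negative-control-normalized, log robust z-score; viability by CellTiter-Glo.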
With GCUCAAAGGACCUCUGAGCTT against Slc29a2 the z-score was -1.28. For GGAUAAAGGAAUCUGAUCUTT against Unc80, the z-score was -2.58 (active). In the case of GGAUUUUUGAUGAUGUGUCTT against Arfgap1, the z-score is reported as -0.795. With GCAUCAUAAUGGGAUGCUGTT against Qrfp the z-score was -0.313. Sequence GGAGUUUAAGAAGACGCACTT against Slc26a3 has a z-score of 1.62. Work on GGUCACGGAGAAACUAAAGTT against Ppme1 yielded a z-score of 0.703. For GGUUAGUAGUCUUCUUAUCTT against Olfr1173, the z-score was 0.291. GGGUAUGAUAUGUUAAUGATT against Ndufaf7 showed a z-score of -0.434. For GGCUUUCACCUUAAUUGAUTT against Fntb, the z-score was -0.296. With GGCACUCAAUGGUGAGCAATT against Sipa1 the z-score was 2.03 (active). For GGCUACCUUCUACCUAAGGTT against Cyp2g1, the z-score was 1.42. For “GGAUGUGAUCAUAGCAUGGTT against Slc35e1”, the z-score was -2.07 (active). Sequence AAGAAUACUCAGAUCAGUUTT against Magee2 has a z-score of 0.111. GGUUCUGUCUUUUACUUUCTT against Olfr1496 gave a z-score of 0.232. For GGAACACCACCUUAGAGAUTT against Hnrnpa2b1, the z-score was 1.52. In the case of GGUUCUGACCACCUACAUATT against Htr3a, the z-score is reported as -1.62. With GCUGAAGAGGCGCAUACAUTT against 2610318N02Rik the z-score was 3.07 (active). In the case of GGGAUUACCAAAAAGGCAUTT against Senp7, the z-score is reported as 0.128. CGACUACCAACAGUUCAUATT against P2rx6 gave a z-score of 1.14. CCCUAGCGGAAAUUGUCAATT against Nono showed a z-score of 0.328. Work on CGAAUUAUGGCACCGUCAATT against P2rx7 yielded a z-score of -0.647. GGGCAAAACACUGUCUUUCTT against Tlr5 showed a z-score of 1.87. AACUUUCUCAUUCUUACUGTT against Olfr961 gave a z-score of -1.22. Work on GGCAUACCGAAAGUUAGCCTT against Dnaja2 yielded a z-score of -0.724. GGUGUCUCUGAAGAUUGAATT against Cdc6 showed a z-score of 0.345. In the case of GGCUUUGAGCAUGUUUUCATT against Hspb7, the z-score is reported as 7.14 (active). Sequence GAACGACAACCCGAUAAUGTT against Ttc9c has a z-score of -0.141. Work on GGAACAAAGACUUCAAAGATT against Olfr323 yielded a z-score of -0.249. For GCGCUAGAAGGCCAGAUAUTT against Orm3, the z-score was -0.155. Sequence CCAGUUCGAUGUGGUAAUATT against St3gal5 has a z-score of 1.11. CCUGAUGUAACUAUAAACATT against Adam32 showed a z-score of -0.107. With CCUUCCAUGGUGAGGAUAATT against Stim1 the z-score was -2 (active). With GGAAGUGGAGGAAAAGAAGTT against Pdcd7 the z-score was -2.52 (active). Sequence GGAGAAAGCCUUCCUUAGUTT against Trpc5 has a z-score of -0.115. For GGUCUGUGAGGAACAAAAGTT against Ccnd2, the z-score was -2.26 (active). Work on GCAAAAUCUAGGGAUAAGATT against Trdv2-2 yielded a z-score of 0.259. For GGACGAUUCCCAGUUUCUGTT against Phf1, the z-score was 1.25. For GGAGCUUCGAAAAAAGUUGTT against Pex16, the z-score was 0.329. With GGCGAUAAGGAACAGAAGUTT against Ppp3r1 the z-score was -0.199. With GGAUCAUAAAAAGAAUCACTT against Gpr21 the z-score was 0.851. For GCUGCUUUACUUAAGAGUUTT against Srf, the z-score was 0.625. Sequence GGAAGAAUCGCUGCUACCGTT against Mrpl20 has a z-score of 1.06. GGGCAAUGAUUUCGCCUUCTT against Ninj1 showed a z-score of 0.337. With GCUGUGCCCUAAAGACUGGTT against Clec2m the z-score was 2.27 (active). With GAAAUCAGAAGAAAUGAAGTT against Phgr1 the z-score was -0.451. For GGCUCUGAUGUUUCUAAAATT against Hdac10, the z-score was 1.29. Work on GGCAAUGUCUUUAAAAUACTT against Txndc8 yielded a z-score of -0.724. Sequence GGUGCCAUCCCAAACUUUATT against Frat2 has a z-score of 0.788. In the case of GGCAAAUGAGAAACAGCAATT against Cxcl16, the z-score is reported as -2.23 (active). CCUAAUUGAAAUCAGCAGUTT against Hip1r showed a z-score of 1.14. CCAAUAUGCUCAGUAUUACTT against Eya4 gave a z-score of -1.36. In the case of GGCCCUUCUGGACUAUCAUTT against Ccdc83, the z-score is reported as 3.39 (active). For GCAGAUGACUAUCGGAAGUTT against Usp53, the z-score was 2.19 (active). With GCCACGUUCAAACAGUACCTT against Slc1a7 the z-score was 3.94 (active). In the case of GGGCAUCCUGGAUCAUCAUTT against Nlrp6, the z-score is reported as -1.64. GCCUAUCACGAGCUAUGAUTT against Shkbp1 gave a z-score of -1.5. In the case of GUUGUCCUCUUUGUCAUCATT against Olfr502, the z-score is reported as -3.63 (active). Sequence GGGUGAGAUAGGAAAGUGGTT against Rab43 has a z-score of -0.111. GGGAGACAAUCGUUUUAGCTT against Tgfbi showed a z-score of 0.698. For GGUACCAUCCGGAAUACAATT against Zdhhc19, the z-score was 3.95 (active). GGCAGAAACCCUUCUAUGUTT against Bmp8a gave a z-score of -1.55. With GGCCUGGAUUCCUUAACAATT against Lgi1 the z-score was -3.23 (active). Sequence GCACAAUUAUGAGAGUGCATT against Grin1 has a z-score of -0.91. GGUGUCACGACAAACAUUCTT against Fam83h showed a z-score of -1.6. In the case of GGUCGUCCAGCUGAAGAACTT against Mecr, the z-score is reported as 0.721. Work on CGGAAUGAUCACGACCGAUTT against Nsrp1 yielded a z-score of 0.133. For GCUUCGUGGCUUUUUAUGATT against Dlgap3, the z-score was -0.788. With GGGUAUUUCCUGGUGGAUUTT against Mrps6 the z-score was 0.221. Sequence CCAAUAACUACUCAUACCCTT against Ints1 has a z-score of 0.105. In the case of CGGAUACAAUUUCUGACCGTT against Zdhhc23, the z-score is reported as -0.163. In the case of CGAUUACUACAUAAUUGCCTT against Efnb3, the z-score is reported as 1.63. For GGUGUAUUAAAAUGUCAGUTT against Marveld2, the z-score was 1.92. With GGUAGAAAUUUACCUCAUUTT against Dusp4 the z-score was -1.42. In the case of CGUAAAACUCUUAGGCAUGTT against Npm1, the z-score is reported as 1.13. Work on GGGAAAAAUGGACUAGCAUTT against Ahctf1 yielded a z-score of 0.888. Sequence “CCGCACCAUUCAGCUUUUUTT against Mmgt2” has a z-score of 0.446. Sequence GUGGUUGAACGGGAAUUUGTT against Gm11487 has a z-score of 0.542. With GGUCUUGCUAUUUGUGAUATT against Olfr1294 the z-score was 0.617. GGUUGCAUUGUAGGGUUGGTT against Olfr129 showed a z-score of 0.221. GGAAAGUGCCAUGAAGACCTT against Dbi gave a z-score of -1.42. Sequence GCAGCCAAGUGGGUAACUUTT against Nicn1 has a z-score of 0.474. With GGCCAGGUAUAAAUAUAUATT against Dusp8 the z-score was 4.51 (active). GGAAUCGAGAUAUAAAAGGTT against Olfr352 gave a z-score of -1.29. GGAUCUCUUUGUUAAUGGUTT against Mall showed a z-score of 0.715. For GCUGUGUAUGUAUUUCAUGTT against Rnf128, the z-score was 0.549. For GGACUUUUUCAAAGGUUUUTT against Eif4g3, the z-score was 2.37 (active). Sequence GCUGUCUAGUACAUCUGACTT against Cry2 has a z-score of -0.32. GUUCCACAAAGACCAUCAGTT against Olfr134 showed a z-score of 0.679. CCAAGUUUUAGCACCUAAATT against Dcp1a gave a z-score of 0.769. For GGACCAUCCCUGCUUAAUGTT against Brat1, the z-score was -2.09 (active). In the case of GGAAACAAGGAUAUUCUUUTT against Fanca, the z-score is reported as 0.859. Work on GGUUGUUUAUGCUUUCUCUTT against Arhgap32 yielded a z-score of -0.766. Work on GGUUGGUCAGAUGAAGGGUTT against Adgrf3 yielded a z-score of -0.638. Sequence GGCUCUCUGGAGAAUCAUGTT against Slc25a28 has a z-score of 0.0751. With GGACUGAGAACCAAAGCUGTT against D630044L22Rik the z-score was -3.15 (active). Sequence GGCUGCCUUCAUCUUUUCUTT against Fth1 has a z-score of 0.873. For GGAUCCUGCAUAUCUCAAATT against Mrps18c, the z-score was 0.186. For GGAAGGAGGAAAAGUAGGUTT against Peli1, the z-score was -0.00852. In the case of CUUAGUGCUCUGGGAGCAGTT against Ms4a5, the z-score is reported as 0.487. For GGUGCAAUCAGCUUUCCACTT against Olfr1336, the z-score was 2.26 (active). For “CCAGAUGUUACGAAUGAAATT against Tmem209”, the z-score was -1.65. GCUUUCAAGUGGUUAUGAATT against Nsun6 showed a z-score of 0.0136. For CCAUUCCCGCAUCCAUGUGTT against Zfp672, the z-score was -2.23 (active). GGGCUAGAUGAAUUUUUGATT against Aplnr gave a z-score of -0.181. Work on GCACAAGAAAUCGAAUAUGTT against Acr yielded a z-score of -0.00119. Sequence GGAGAUCCUUCAUUACCUGTT against Psap has a z-score of -1.34. GGAUAGAGACUGCUGGGUUTT against Zfp579 showed a z-score of 0.248. CCGCAGUUGUCUUUCAAGATT against Dcaf1 gave a z-score of 0.724.
